Source: PubChem BioAssay (NCATS)
Several values for one entry are separate records, joined by “and”; a condition that tells them apart may be missing. Equal values may be shown once. Records with an inconclusive call do not appear. Activity calls are given as the source filed them. Unless noted, calls follow the shape of the dose curve; as a rule, active = well fitted curve in the direction sought with a large enough effect; inconclusive = small, poorly fitted or top-dose-only effect, or another doubt; inactive = no such curve, though single readings can be large; an effect the other way counts as inactive or inconclusive.

Tests used:
[1] = qHTS assay for small molecule antagonists of retinoid X receptor alpha signaling (AID 588546; active = well fitted inhibition curve with a large enough effect in the signal ratio, with a control signal flat, not every such curve was filed as active; the % refers to the signal ratio;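 also: cells stimulated with 9-cis-retinoic acid as agonist; % is scaled to controls: 0 for no effect and ±100 for the full control effect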); details: HEK293T RXRa-UAS-bla, beta-lactamase ratio, antagonist mode; measured here: W530 green channel, cytotoxicity proxy
Summary of the method: (§1)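 Beta-lactamase reporter inhibition, read as CCF4 fluorescence ratio (ex 405, em 460/530 nm) after 2 h at RT. HEK293T UAS-bla cells, 2500/well, were stimulated with 9-cis-RA at 500 or 100 nM final alongside test compound for 18 h at 37 C.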

[2] = molecular target: Retinoic acid receptor RXR-alpha (Homo sapiens) (UniProt P19793); experiment: as above; details: HEK293T RXRa-UAS-bla, beta-lactamase ratio, antagonist mode
Summary of the method: as §1

[3] = molecular target: Voltage-gated inwardly rectifying potassium channel KCNH2 (Homo sapiens) (UniProt Q12809); experiment: qHTS Assay for Small Molecule Inhibitors of the Human hERG Channel Activity (AID 588834); details: U2OS BacMam hERG, FluxOR thallium flux fluorescence; series mostly up to 46.1 µM;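 also: top concentration of the series differs between compounds; % is scaled to controls: 0 for no effect and ±100 for the full control effect; lower thallium flux fluorescence means stronger hERG block; nearly all actives have a fitted effect of over 50% in size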
Summary of the method: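 Thallium-flux (FluxOR) read-out on FDSS: fluorescence read 10 s before and 2 min after stimulation buffer. hERG-BacMam-transduced U2OS cells, compound exposure about 10 min. AC50 by standard Hill equation.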

[4] = molecular target: Luciferin 4-monooxygenase (Photinus pyralis) (UniProt P08659); experiment: Biochemical firefly luciferase enzyme assay for NPC (AID 624030);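 also: purified P. pyralis luciferase at 10 nM with luciferin and ATP substrate; 0% = DMSO and -100% = full luciferase inhibition by PTC124 control; nearly all actives have a fitted effect of over 70% in size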; details: purified P. pyralis luciferase, luminescence, 5 min; series mostly up to 58.6 µM
Summary of the method: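 Purified P. pyralis luciferase at 10 nM in 50 mM Tris Acetate (final), luminescence read within 5 minutes of enzyme addition to compounds. Activity normalised to PTC124 versus DMSO; concentration-response curves classed by r2, magnitude and activity.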

[5] = S16 Schwann cell viability assay (CellTiter-Glo assay) (AID 624031); details: S16 rat Schwann cells viability, 24 h; series mostly up to 57.5 µM;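 also: native untransfected S16 rat Schwann cells; cellular ATP luminescence as a viability measure; plate controls were DMSO-treated cells for no effect and cell-free wells for full effect; nearly all actives have a fitted effect of over 70% in size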
Summary of the method: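 Parental S16 cells, 24 h compound, 37 °C. ATP-luminescence viability; DMSO = 0% activity, empty wells as reference; curves classified by fit quality and efficacy.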

[6] = S16 Schwann cell PMP22 intronic element firefly luciferase assay (AID 624032); details: S16 rat Schwann cells, PMP22 element FLuc, 24 h; series mostly up to 57.5 µM;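 also: plate controls were DMSO for no effect and PTC124 positive control mean for full effect; nearly all actives have a fitted effect of over 30% in size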
Summary of the method: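 Rat S16 Schwann cells stably carrying firefly luciferase driven by a PMP22 intronic element, in 10% FBS, treated 24 h at 37 C. ONE-Glo luminescence normalized to PTC124 control and DMSO (0%); curves classed by r2, magnitude and activity.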

[7] = molecular target: Retinoic acid receptor RXR-alpha (Homo sapiens) (UniProt P19793); experiment: qHTS assay for small molecule agonists of retinoid X receptor alpha signaling (AID 588544; calls by dose curve;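 also: 0% = DMSO basal wells and 100% = reference agonist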); details: HEK293T RXRa-UAS-bla, beta-lactamase reporter, 18 h; series mostly up to 76.7 µM
[8] = molecular target: Thyroid hormone receptor beta (Homo sapiens) (UniProt P10828); experiment: qHTS assay for small molecule antagonists of thyroid hormone receptor beta signaling (AID 588547; active = well fitted inhibition curve with a large enough effect in the signal ratio, with a control signal flat, not every such curve was filed as active; the % refers to the signal ratio;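 also: cells stimulated with 0.4 nM T3 agonist during compound exposure; % is scaled to controls: 0 for no effect and ±100 for the full control effect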); details: TR-UAS-bla HEK293, beta-lactamase ratio, antagonist mode, 18 h
Summary of the method: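 TR-UAS-bla GripTite HEK293 cells in 2% charcoal/dextran FBS medium; compounds 0.59 nM to 92 uM with T3 at 0.4nM final, 18 h at 37 C. Beta-lactamase read by CCF4 fluorescence (460/530 nm); Hill fits gave IC50 and efficacy.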

[9] = molecular target: Glutaminase kidney isoform, mitochondrial (Homo sapiens) (UniProt O94925); experiment: qHTS for Inhibitors of Glutaminase (GLS): LOPAC Validation (AID 624146); details: glutaminase enzyme activity inhibition; series mostly up to 46.1 µM; also: nearly all actives have a fitted effect of over 60% in size; also: potency is read from the fitted curve at half-maximal effect
Summary of the method: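 Read-out is an Amplex red fluorescence increase coupled through glutamate oxidase and HRP, measured before and after 30 min room-temperature incubation. hKGA is in 45 mM KH2PO4 (pH 8.2) with 0.02% Tween-20; glutamine added as 1mM solution.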

[10] = molecular target: Glucagon-like peptide 1 receptor (Homo sapiens) (UniProt P43220); experiment: qHTS of GLP-1 Receptor Agonists: LOPAC Validation (AID 624148); details: GLP-1R agonist cell assay; series mostly up to 46.1 µM;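 also: 0% is about no effect; higher luminescence signal means agonism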
Summary of the method: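 HEK293 cells stably co-expressing GLP-1R and a cAMP-responsive luciferase reporter, plated 12 hours before compound, then incubated 4-6 hr at 37 deg C. Luminescence read 12 min after detection reagent.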

[11] = qHTS of Nrf2 Activators: LOPAC Validation (AID 624149); details: Nrf2/ARE reporter cell assay; series mostly up to 46.1 µM; also: 0% is about no effect
Summary of the method: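 Cells (AREc32_Fluc) are plated at 1000 per well in OPTI-MEM containing 5% FBS and left overnight. Compounds are pinned in and incubated 24 hr at 37 deg C, and firefly luciferase is detected with Steady-Glo.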

[12] = HTS Assay for Allosteric Antagonists of the Human D2 Dopamine Receptor: Hit Validation in HTRF (AID 624455); details: Cells stably expressing D1 dopamine receptor, inhibition mode; series mostly up to 46.1 µM;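 also: stable D1 dopamine receptor cell line scored for blocking the D1 response; % is scaled to controls: 0 for no effect and ±100 for the full control effect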
Summary of the method: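 Inhibition of the D1-mediated response is measured by HTRF in cells that stably express the D1 dopamine receptor. Compounds reaching this step are hits from calcium-flux antagonism testing at EC80 dopamine in inducible Hek293 Trex D2 cells.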

[13] = S16 Schwann cell PMP22 intronic element beta-lactamase assay (AID 624044; calls by dose curve;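 also: 0% = DMSO and -100% = potassium clavulanate positive control; nearly all actives have a fitted effect of over 15% in size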); details: S16 rat Schwann cells, PMP22 element beta-lactamase FRET, 24 h; series mostly up to 38.3 µM
Summary of the method: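 Beta-lactamase reporter under a PMP22 intronic regulatory element in stable S16 rat Schwann cells; 24 h compound exposure. 460 nm blue signal normalized between DMSO (0%) and potassium clavulanate, with 535 nm FRET tracking viability; curves classed by r2 and response.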

[14] = qHTS of Trypanosoma Brucei Inhibitors: LOPAC Validation (AID 624147); details: purified enzyme assay, luminescence, 45 min; series mostly up to 57.5 µM; also: 0% is about no effect
Summary of the method: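 Readout: single end-point luminescence (Kinase-Glo Plus, 10 min). Reaction conditions were TbPYK/substrate plus 130 uM ADP, 45 min at RT, pH 7.2 TEA buffer. No-enzyme wells served as controls, and data were normalized before concentration-response fitting.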

Glucagon-like peptide 1 receptor (Homo sapiens), sequence (P43220 whole entry, looked up): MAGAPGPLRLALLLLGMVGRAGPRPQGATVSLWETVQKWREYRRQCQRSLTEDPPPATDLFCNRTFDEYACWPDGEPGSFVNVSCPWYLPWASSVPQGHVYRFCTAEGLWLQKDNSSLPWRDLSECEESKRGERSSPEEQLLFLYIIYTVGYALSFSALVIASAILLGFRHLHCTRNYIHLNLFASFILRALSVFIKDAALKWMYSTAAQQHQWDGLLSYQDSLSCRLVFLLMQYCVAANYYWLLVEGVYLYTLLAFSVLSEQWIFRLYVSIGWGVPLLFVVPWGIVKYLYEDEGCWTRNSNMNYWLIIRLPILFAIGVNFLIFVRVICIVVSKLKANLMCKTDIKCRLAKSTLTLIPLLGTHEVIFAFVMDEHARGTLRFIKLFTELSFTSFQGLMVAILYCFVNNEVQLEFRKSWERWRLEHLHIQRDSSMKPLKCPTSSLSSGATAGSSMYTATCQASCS
Luciferin 4-monooxygenase (Photinus pyralis), sequence (P08659 whole entry, looked up): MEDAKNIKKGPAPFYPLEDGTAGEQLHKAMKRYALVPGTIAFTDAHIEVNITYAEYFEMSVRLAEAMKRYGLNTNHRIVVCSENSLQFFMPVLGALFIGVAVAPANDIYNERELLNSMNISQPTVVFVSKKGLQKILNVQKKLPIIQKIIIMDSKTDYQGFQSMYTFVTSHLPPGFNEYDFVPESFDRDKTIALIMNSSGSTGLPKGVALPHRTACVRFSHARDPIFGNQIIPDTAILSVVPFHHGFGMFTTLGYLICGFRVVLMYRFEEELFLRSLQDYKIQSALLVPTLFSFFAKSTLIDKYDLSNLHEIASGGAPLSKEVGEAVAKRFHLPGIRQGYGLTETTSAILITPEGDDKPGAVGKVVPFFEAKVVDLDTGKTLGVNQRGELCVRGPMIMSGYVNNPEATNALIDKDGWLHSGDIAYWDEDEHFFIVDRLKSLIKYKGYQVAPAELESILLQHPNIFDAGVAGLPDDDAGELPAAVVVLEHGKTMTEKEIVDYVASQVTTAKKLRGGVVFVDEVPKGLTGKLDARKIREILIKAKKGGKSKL
Voltage-gated inwardly rectifying potassium channel KCNH2 (Homo sapiens), sequence (Q12809 whole entry, looked up): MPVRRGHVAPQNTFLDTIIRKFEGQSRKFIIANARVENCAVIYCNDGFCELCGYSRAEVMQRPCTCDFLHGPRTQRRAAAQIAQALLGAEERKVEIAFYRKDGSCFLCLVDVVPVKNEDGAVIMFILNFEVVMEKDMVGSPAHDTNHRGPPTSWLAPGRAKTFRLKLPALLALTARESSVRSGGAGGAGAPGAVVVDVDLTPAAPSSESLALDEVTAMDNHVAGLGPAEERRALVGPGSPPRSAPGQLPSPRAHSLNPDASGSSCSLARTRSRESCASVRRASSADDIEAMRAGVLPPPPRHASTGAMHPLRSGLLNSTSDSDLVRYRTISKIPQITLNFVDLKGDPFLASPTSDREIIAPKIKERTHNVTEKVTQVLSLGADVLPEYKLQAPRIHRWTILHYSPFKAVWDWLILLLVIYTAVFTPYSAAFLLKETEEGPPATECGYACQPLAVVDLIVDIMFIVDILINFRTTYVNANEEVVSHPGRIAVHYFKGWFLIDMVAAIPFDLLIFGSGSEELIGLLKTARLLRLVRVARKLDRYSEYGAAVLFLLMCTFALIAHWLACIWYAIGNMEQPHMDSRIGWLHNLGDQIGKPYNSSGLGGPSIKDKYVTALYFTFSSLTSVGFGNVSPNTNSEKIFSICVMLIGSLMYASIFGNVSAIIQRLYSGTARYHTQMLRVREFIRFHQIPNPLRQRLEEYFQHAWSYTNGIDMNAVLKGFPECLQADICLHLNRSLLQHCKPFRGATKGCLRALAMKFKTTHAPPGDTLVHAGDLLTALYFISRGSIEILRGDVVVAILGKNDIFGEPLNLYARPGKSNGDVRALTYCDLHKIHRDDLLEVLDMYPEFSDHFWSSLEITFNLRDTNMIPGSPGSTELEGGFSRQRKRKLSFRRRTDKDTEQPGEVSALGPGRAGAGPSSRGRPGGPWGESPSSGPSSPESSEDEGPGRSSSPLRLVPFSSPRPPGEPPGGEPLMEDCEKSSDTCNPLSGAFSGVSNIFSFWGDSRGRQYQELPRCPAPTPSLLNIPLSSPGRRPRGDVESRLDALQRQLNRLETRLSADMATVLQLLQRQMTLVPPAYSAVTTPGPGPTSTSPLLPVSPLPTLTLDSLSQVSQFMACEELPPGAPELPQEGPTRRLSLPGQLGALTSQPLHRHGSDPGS
Retinoic acid receptor RXR-alpha (Homo sapiens), sequence (P19793 whole entry, looked up): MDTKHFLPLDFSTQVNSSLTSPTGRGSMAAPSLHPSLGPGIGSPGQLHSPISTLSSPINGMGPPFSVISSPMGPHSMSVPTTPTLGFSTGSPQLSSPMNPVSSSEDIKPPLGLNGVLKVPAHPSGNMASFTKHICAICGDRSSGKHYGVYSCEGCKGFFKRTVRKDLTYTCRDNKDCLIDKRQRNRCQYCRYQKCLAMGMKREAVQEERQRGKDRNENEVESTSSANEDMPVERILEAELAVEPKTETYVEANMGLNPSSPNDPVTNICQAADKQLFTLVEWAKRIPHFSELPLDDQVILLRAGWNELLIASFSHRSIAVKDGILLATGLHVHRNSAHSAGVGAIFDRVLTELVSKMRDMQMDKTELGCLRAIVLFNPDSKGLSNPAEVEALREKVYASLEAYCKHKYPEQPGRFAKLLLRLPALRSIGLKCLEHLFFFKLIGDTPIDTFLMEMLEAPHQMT
Thyroid hormone receptor beta (Homo sapiens), sequence (P10828 whole entry, looked up): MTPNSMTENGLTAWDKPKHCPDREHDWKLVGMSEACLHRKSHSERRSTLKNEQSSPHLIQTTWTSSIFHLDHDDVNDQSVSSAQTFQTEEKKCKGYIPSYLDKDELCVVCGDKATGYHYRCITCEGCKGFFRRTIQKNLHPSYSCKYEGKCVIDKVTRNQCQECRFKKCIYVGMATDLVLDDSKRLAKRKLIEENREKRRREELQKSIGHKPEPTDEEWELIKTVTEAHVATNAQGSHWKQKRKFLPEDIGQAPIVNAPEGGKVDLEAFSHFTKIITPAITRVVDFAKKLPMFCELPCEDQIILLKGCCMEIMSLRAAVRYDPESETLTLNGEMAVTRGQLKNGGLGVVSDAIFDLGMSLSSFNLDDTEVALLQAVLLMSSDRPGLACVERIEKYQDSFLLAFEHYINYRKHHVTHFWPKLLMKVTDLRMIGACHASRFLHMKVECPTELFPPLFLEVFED
Glutaminase kidney isoform, mitochondrial (Homo sapiens), sequence (O94925 whole entry, looked up, canonical isoform): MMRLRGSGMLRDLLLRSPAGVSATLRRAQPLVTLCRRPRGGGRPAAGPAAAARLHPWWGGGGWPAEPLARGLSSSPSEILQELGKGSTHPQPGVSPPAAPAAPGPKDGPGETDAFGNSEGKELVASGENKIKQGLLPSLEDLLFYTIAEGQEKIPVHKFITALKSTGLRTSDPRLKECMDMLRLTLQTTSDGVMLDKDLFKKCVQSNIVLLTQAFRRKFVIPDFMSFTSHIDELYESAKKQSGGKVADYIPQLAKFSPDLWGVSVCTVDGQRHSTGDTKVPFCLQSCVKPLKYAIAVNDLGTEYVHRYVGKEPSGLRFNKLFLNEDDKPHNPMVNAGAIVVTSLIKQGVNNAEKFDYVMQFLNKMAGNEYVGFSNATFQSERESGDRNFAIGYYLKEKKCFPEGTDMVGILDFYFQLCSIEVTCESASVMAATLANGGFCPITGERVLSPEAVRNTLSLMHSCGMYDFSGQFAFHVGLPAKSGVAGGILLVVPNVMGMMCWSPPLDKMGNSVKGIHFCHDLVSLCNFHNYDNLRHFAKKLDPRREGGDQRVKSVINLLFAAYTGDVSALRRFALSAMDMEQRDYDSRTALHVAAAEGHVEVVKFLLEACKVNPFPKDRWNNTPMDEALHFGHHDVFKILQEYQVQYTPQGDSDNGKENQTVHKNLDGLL

CC(O)CN(CCN(CC(C)O)CC(C)O)CC(C)O (stereo unspecified)
inactive: max response [2] -14.1% | Potency [3] | Potency [4] | Potency [5] | Potency [6]
-7.75%: max response [1]

CCCCC(CC)COC(=O)c1ccccc1O (stereo unspecified)
-3.04%: max response [1]
inactive: outcome [7] | max response [2] 6.6% | activity change % (negative = inhibition) [8] 12.6% | Potency [3] | Potency [4] | Potency [5]

C[C@@H]1CC[C@@]2(OC1)O[C@H]1C[C@H]3[C@@H]4CC[C@H]5C[C@@H](O)CC[C@]5(C)[C@H]4CC(=O)[C@]3(C)[C@H]1[C@@H]2C
inactive: Potency [3]

NC(=O)c1ncn([C@@H]2O[C@H](CO)[C@@H](O)[C@H]2O)n1
inactive: outcome [7] | activity change % (negative = inhibition) [8] -19.8% | Potency [3] | Potency [9] | outcome [10] | outcome [11] | outcome [12]

COc1ccccc1O
-10.5% and -8.87% and -4.21%: max response [1]
inactive: outcome [7] | max response [2] 0.752% and 5.31% and 3.65% | activity change % (negative = inhibition) [8] 8.27% and 8.42% and 1.01% | Potency [3] | Potency [4] | Potency [5] | Potency [6]

Cc1cccc(Nc2cc(Cl)nc(SCC(=O)O)n2)c1C
inactive: outcome [7] | max response [2] -6.08% | activity change % (negative = inhibition) [8] -2.88% | Potency [3] | Potency [4] | Potency [5] | Potency [6]
-6.52%: max response [1]

COC(=O)C1=C(C)NC(C)=C(C(=O)OC)C1c1ccccc1[N+](=O)[O-]
8.81%: max response [1]
inactive: max response [2] 23.4% | activity change % (negative = inhibition) [8] -6% | Potency [4] | Potency [5] | Potency [13] | outcome [10] | outcome [11] | outcome [12]

O=C(O)[C@H](O)c1ccccc1
inactive: Potency [3]

CC(O)COc1ccccc1 (stereo unspecified)
inactive: outcome [7] | max response [2] -2.29% | activity change % (negative = inhibition) [8] -6.45% | Potency [3] | Potency [4] | Potency [5] | Potency [6]
-7.54%: max response [1]

CNC(=O)Oc1ccc2c(c1)[C@]1(C)CCN(C)[C@@H]1N2C
inactive: outcome [7] | max response [2] 1.77% | activity change % (negative = inhibition) [8] 3.24% | Potency [3] | Potency [4] | Potency [5] | outcome [14] | outcome [10] | outcome [11] | outcome [12]
active: Potency [9] 10 µM
-2.66%: max response [1]

CC(CN1c2ccccc2Sc2ccccc21)N(C)C (stereo unspecified)
inactive: outcome [7] | activity change % (negative = inhibition) [8] -18.5% | Potency [4] | Potency [5] | Potency [13] | outcome [14] | outcome [10] | outcome [11] | outcome [12]
